Source: PubChem (National Center for Advancing Translational Sciences (NCATS))
This is a sample that favours compounds with a hit; in the whole collection about 21% have one here.
DT40 TDP1 CPT: DT40-hTDP1 cell growth loss with CPT | chicken DT40 Tdp1-/-;hTDP1 cells + 20 nM CPT, ATP luminescence, 48 h | Potency, µM (titrated, usually from 46.2 µM), without a hit: top-dose activity change, negative = growth inhibition, usual class: inhibitors | 420,000 tested, 12% active | AID 686979; further: potency means the concentration at half of the fitted maximal effect; on the % scale 0 is the no-effect control and ±100 the full control effect; nearly all actives have a fitted effect of over 55% in size
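Chicken DT40 Tdp1-/- cells complemented with human TDP1, 400 cells/well, exposed to compounds plus 20 nM camptothecin for at least 48 h at 37 C; viability read as ATP content by CellTiter-Glo luminescence.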
ClpP mod: qHTS Assay for Activators of ClpP. purified B. subtilis ClpP, FRET peptide cleavage, 20 min. 340,000 tested, 1.9% active. ATP-dependent Clp protease proteolytic subunit (Bacillus subtilis (strain 168)), P80244. AID 651965, 2013. Potency, µM (top dose mostly 57.5 µM), without a hit: at the top dose activity change, negative = active; active means well fitted falling curve with a large enough effect; inconclusive means small, poorly fitted or top-dose-only effect; inactive means no such curve, though single readings can be large or run the other way; further: potency means the concentration at half of the fitted maximal effect; the source files actives as falling curves though it sought activators and does not explain the sign; nearly all actives have a fitted effect of over 65% in size
Target sequence (P80244 whole entry, looked up): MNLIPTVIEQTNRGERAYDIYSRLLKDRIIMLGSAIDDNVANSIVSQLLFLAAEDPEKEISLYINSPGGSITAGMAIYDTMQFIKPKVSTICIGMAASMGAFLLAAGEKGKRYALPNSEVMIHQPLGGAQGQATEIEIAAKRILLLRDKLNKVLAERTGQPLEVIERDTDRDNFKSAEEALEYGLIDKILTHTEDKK
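Purified B. subtilis ClpP, 10 microg/mL final in Tris/HCl pH8 with KCl, BSA, glycerol and Tween-20, cleaved an Abz/nitrotyrosine-quenched decapeptide. Fluorescence (ex 320, em 430) was read at 0 and 20 min at room temperature. Delta was normalized to 5.8 microM ADEP and DMSO/no-enzyme controls.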
DT40 TDP1 no CPT: qHTS for Inhibitors of human tyrosyl-DNA phosphodiesterase 1 (TDP1): qHTS in cells in absence of CPT; DT40 Tdp1-/- hTDP1 cells, no CPT, ATP luminescence, 48 h; Potency, µM (highest dose often 46.2 µM), without a hit: at the highest dose activity change, negative = growth inhibition, most hits filed as inhibitors; 420,000 tested, 15% active; AID 686978, 2013; further: potency means the concentration at half of the fitted maximal effect; on the % scale 0 is the no-effect control and ±100 the full control effect; nearly all actives have a fitted effect of over 55% in size
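Readout: luminescence from CellTiter-Glo after 30 min in the dark at RT. Cells: DT40 Tdp1-/- with stable hTDP1, 400/well. Exposure: compounds alone, ≥48 hr, 37 °C.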
DRD3 agonist: agonists of human D3 dopamine receptor. D3R DiscoveRx beta-arrestin cells, luminescence, 90 min. 410,000 tested, 0.58% active. max activation, %. P35462; in the data active means max activation above about 30%; further: 0% is about no effect
Target sequence (P35462 whole entry, looked up): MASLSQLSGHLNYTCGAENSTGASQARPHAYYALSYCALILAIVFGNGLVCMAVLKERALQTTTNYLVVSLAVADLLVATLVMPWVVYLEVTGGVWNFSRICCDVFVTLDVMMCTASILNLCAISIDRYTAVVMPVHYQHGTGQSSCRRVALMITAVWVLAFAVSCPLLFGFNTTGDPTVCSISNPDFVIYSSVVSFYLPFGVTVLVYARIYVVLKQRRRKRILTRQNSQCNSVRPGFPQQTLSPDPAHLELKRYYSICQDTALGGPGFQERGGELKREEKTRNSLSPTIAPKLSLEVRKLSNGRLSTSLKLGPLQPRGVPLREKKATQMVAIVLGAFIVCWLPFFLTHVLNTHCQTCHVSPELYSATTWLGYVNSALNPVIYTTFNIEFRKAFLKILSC
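Agonist-mode cell screen: cells plated at 1500/well and incubated overnight at 37 °C, then exposed to library compounds for 90 min at 37 °C. Detection reagent was added for 30–60 min at room temperature, and luminescence was read.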
IL-1B inflam inh: inhibitors of inflammasome signaling (IL-1 beta secretion) | THP-1 LPS/ATP IL-1B secretion, AlphaLISA, 16 h; active compounds read low | activity change, % at 57.5 µM | 360,000 tested, 4.7% active | AID 743279; in the data active means activity change below about -50%; inconclusive means mostly about -30% to -49%; further: on the % scale 0 is the no-effect control and ±100 the full control effect
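Secreted IL-1B measured by AlphaLISA bead assay after 16 h compound exposure of THP-1 cells; compounds (final up to 57.5 uM) added 1 h before LPS (250 ng/mL) and ATP (1.25 mM) stimulation; lower signal means less secretion.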
DRD3 antagonist: blocks the human D3 dopamine receptor; D3R cells, DiscoveRx beta-arrestin luminescence, antagonist mode; active compounds read low; 360,000 tested, 2.5% active; max response, negative = inhibition, %; P35462; in the data active means max response below about -50%; inconclusive means no clear call, values can overlap the other calls; further: on the % scale 0 is the no-effect control and ±100 the full control effect
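Cells plated overnight at 1500 cells/well, then exposed to library compounds with dopamine controls for 90 minutes at 37 degrees C. DiscoveRx reagent added for 30–60 minutes at room temperature; luminescence read, quantitative HTS format.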
* hit, by the source's call; ? = inconclusive; . = no result shown. Unless noted, the call rests on the fitted dose curve; in most records, active means well fitted inhibition curve with a large enough effect; inconclusive means small, poorly fitted or top-dose-only effect; inactive means flat fitted curve, though single readings scatter.

SMILES	DT40 TDP1 CPT	ClpP mod	DT40 TDP1 no CPT	DRD3 agonist	IL-1B inflam inh	DRD3 antagonist
COc1cccc(/C=N\NC(C)=O)c1OC/C=C/c1ccccc1	?	-15%	?	-4	0	-6
OCCC1CN(Cc2cnc(N3CCOCC3)s2)CCN1C1CCCC1 (configuration not stated)	1%	0%	7%	0	-12	9
O=C(N/N=C/c1ccc[nH]1)c1ccc(O)cc1	-3%	.	7%	17	7	15
COc1ncc2nc(-c3cccc(C#N)c3)c(=O)n(CCC#N)c2n1	7%	.	-8%	.	.	.
Cc1nc(Sc2nnnn2C)c2c3c(sc2n1)CCC3	2.1µM*	?	1.6µM*	-2	-57*	20
Cc1ccc(-n2c(C)cc(C(=O)OCC(=O)N3CCOCC3)c2C)cc1	-4%	2%	-12%	-2	0	0
Cc1ccc(C(=O)N/C(=C\c2cccs2)C(=O)NCCc2c[nH]c3ccccc23)cc1	?	1%	?	-8	-63*	26
CCN(CC)S(=O)(=O)c1cnccc1N1CCN(c2cccc(Cl)c2)CC1	?	-2%	16µM*	-5	-69*	1
FC(F)(F)c1ccccc1Cc1c(-c2cccc(Br)c2)nc2c3ccccc3ccn12	-16%	-13%	-26%	4	15	18
Cc1cc(C)n2c(Br)c(CSc3nc4ccccc4o3)nc2n1	?	28µM*	?	3	31	14
COc1cccc(-c2cc(NC=O)c3ncc(-c4cccc(C(=O)N(C)C)c4)n3c2)c1	?	?	?	6	-12	10
Cc1ccc(-c2cc3ncc4c(n3n2)-c2cc(Cl)ccc2OC4)cc1	0%	1%	-10%	2	.	.
CS(=O)(=O)Cc1nc2ccccc2oc1=O	6.5µM*	1%	6.5µM*	2	10	0
COCCCNC(=O)C(=O)C1C(=O)Nc2ccccc21 (configuration not stated)	15%	.	-14%	-4	2	-25
Cc1cc2occ(CC(=O)N(CC(C)C)c3c(N)n(Cc4ccccc4)c(=O)[nH]c3=O)c2cc1C	-27%	.	?	-2	-23	-16
CC(=O)Nc1cc(-c2cccc(F)c2)cn2c(-c3ccc(S(C)(=O)=O)cc3)cnc12	?	5%	21µM*	5	-52*	1
O=C(NC1CCCCC1)c1cc(-c2ccccc2O)on1	5%	.	11%	1	-20	-8
Cc1nc(-c2ccc(OCC(C)C)c(C#N)c2)sc1C(=O)O	-16%	.	-25%	-3	.	.
O=C(Nc1ccc(Cl)cn1)c1ccc(-c2cc(Cl)ccc2Cl)o1	-10%	0%	-29%	5	1	24
O=C(c1cc2cc([N+](=O)[O-])ccc2s1)N1CCCCC1	-30%	1%	?	0	-29	-7
Cc1ccc2[nH]c(C(=O)N/N=C/c3ccc([N+](=O)[O-])cc3)c(C)c2c1	3.7µM*	0%	4.1µM*	-5	-10	-1
COc1ccc(N2C(=O)CC(Sc3n[nH]c(-c4cccc(C)c4)n3)C2=O)cc1 (configuration not stated)	0.92µM*	.	3.7µM*	-2	-30	-28
O=C(Nc1ccc2c(c1)OCCO2)N1CCN(c2ccccc2)CC1	-6%	2%	-25%	-2	14	-52*
CC(=O)CCC1C2C(O)C(C(C)C)C(OC(=O)/C=C/c3ccccc3)CC12C (configuration not stated)	18µM*	-3%	26µM*	5	8	14
Cc1sc2nc(CN3CCCCC3)nc(Cl)c2c1C	?	-4%	16µM*	-15	-103*	-1
SMILES	DT40 TDP1 CPT	ClpP mod	DT40 TDP1 no CPT	DRD3 agonist	IL-1B inflam inh	DRD3 antagonist
CC(C)(C)c1ccc(CN2C3=NCCCN3c3ccccc32)cc1	7.3µM*	-1%	7.3µM*	-1	-54*	-63*
CCOC(=O)c1cnc(-n2nc(C)cc2C)nc1NC(C)c1ccccc1 (configuration not stated)	4.6µM*	-13%	4.6µM*	-9	-9	-59*
COCCNc1nnc(SCC(=O)Nc2cc(-c3ccccc3)nn2-c2ccccc2)s1	26µM*	1%	16µM*	-8	-3	-6
COc1ccccc1C(=O)C1CCCN(C(=O)CCC(=O)c2ccccc2)C1 (configuration not stated)	10µM*	.	29µM*	3	5	?
CN(C[C@@H](CC1CCCCC1)N(C[C@H](Cc1ccccc1)N(CCc1ccccc1)N=O)N=O)N=O	23µM*	-3%	?	4	2	6
Cc1ccc(-c2cc(-c3n[nH]c(=S)o3)c3ccccc3n2)cc1	16µM*	20%	21µM*	1	17	14
O=C(NC1CCCCCC1)c1c2c(nc3ccccc13)CCN(Cc1ccccc1)C2	18µM*	-3%	29µM*	9	-3	32
COc1ccc(C(C)NC(=O)CN(c2cc(OC)ccc2OC)S(=O)(=O)c2ccccc2)cc1 (configuration not stated)	21µM*	-1%	?	1	.	.
O=C(Nc1cccc(F)c1)N1CC[C@@]2(CCCN(C(=O)c3cccc(F)c3)C2)C1	8%	.	-5%	.	.	.
CCCC(=O)Nc1ccc(C(=O)COC(=O)C2CC2)cc1	0%	-4%	-19%	-4	-9	-6
COc1ccc(Nc2cc(C(=O)NCCCN(C)C3CCCCC3)c3ccccc3n2)cc1	15µM*	0%	21µM*	-13	.	.
CCOC(=O)C1=C(CN2CCN(C(=O)c3ccco3)CC2)NC(=O)NC1c1ccc(Cl)cc1 (configuration not stated)	?	.	?	12	-11	6
Cc1nc2nc(SCC(=O)N(C)Cc3ccccc3)nn2c(C)c1Cc1ccccc1Cl	?	-7%	?	7	.	.
NC1(c2ccc(-c3nc4ccn5c(=O)[nH]nc5c4cc3-c3ccccc3)cc2)CCC1	0.38µM*	5%	0.6µM*	-19	.	.
O=C(Nc1ccccc1N1CCN(C(=O)c2ccccc2)CC1)c1ccc(Cl)cc1	?	.	23µM*	17	?	0
Cc1nn(CC(=O)NC2CC2)c(=O)c2cc3cc(F)ccc3n12	-1%	?	-12%	3	.	.
COc1cc(Nc2ccc(C)cc2)c([N+](=O)[O-])nc1[N+](=O)[O-]	2.1µM*	0%	2.6µM*	-10	74	-16
COc1ccc(/C=C/C(=O)NCC2Cc3cc(Cl)cc(-c4ncccn4)c3O2)cc1 (configuration not stated)	-6%	.	-15%	.	.	.
COc1cccc(Cn2c(=O)cc(C)c3c(C)nn(-c4ccc(C)cc4)c32)c1	21µM*	?	18µM*	6	.	.
CN(C)c1ccc(-c2ccnc3c2CC(C)(C(=O)Nc2ccc(Cl)cc2)O3)cc1 (configuration not stated)	?	5%	?	0	-23	-2
